High-throughput results from PubChem BioAssay.
NS1 function inh: qHTS Assay for Inhibitors of Influenza NS1 Protein Function | Potency, µM (series often up to 46.1 µM), for inactives: at the top dose activity, positive = more growth | hit rate 0.4% among 270,000 | AID 2326, 2010; calls by dose curve; also: actives are rising curves; nearly all actives have a fitted effect of over 50% in size
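OD600 was taken as the measure of yeast growth restored by compound in an NS1-expressing S. cerevisiae strain. Cells had been washed out of glucose medium and diluted 1:100 into galactose -URA medium, pH 6.0.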
Cruzain inh Det: qHTS Assay for Promiscuous and Specific Inhibitors of Cruzain (with detergent); Cruzipain (Trypanosoma cruzi), P25779; purified cruzain, Z-FR-AMC fluorescence, 0.01% Triton; Potency, µM, for the others: max response, negative = inhibition, actives largely listed as inhibitors; hit rate 0.43% among 200,000; AID 1478, 2009;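 also: plate controls were neutral wells for no effect and buffer without enzyme for full effect; nearly all actives have a fitted effect of over 40% in size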
Target sequence (P25779 123-467 limits assumed): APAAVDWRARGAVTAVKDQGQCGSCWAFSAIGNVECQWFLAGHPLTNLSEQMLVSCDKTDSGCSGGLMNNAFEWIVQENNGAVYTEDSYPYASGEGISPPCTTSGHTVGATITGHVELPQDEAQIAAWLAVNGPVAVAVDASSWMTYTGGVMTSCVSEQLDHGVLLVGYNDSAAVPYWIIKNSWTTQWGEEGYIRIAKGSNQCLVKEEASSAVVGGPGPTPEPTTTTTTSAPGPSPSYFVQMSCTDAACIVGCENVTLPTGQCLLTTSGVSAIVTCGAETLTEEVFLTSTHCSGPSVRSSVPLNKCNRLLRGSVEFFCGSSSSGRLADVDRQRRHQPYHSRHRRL
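Sodium acetate buffer (100 mM, pH 5.5) containing 5 mM DTT and 0.01% Triton X-100 hosted 1.5 nM cruzain and test compound for 15 min at room temperature. Cleavage of 2 uM Z-FR-AMC was then tracked by fluorescence.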
Cruzain noTriton: qHTS Assay for Promiscuous and Specific Inhibitors of Cruzain (without detergent) | purified cruzain, Z-FR-AMC fluorescence, no detergent | Potency, µM, inactives show max response, negative = inhibition, usual class: inhibitors | hit rate 2.3% among 200,000;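 also: plate controls were enzyme without inhibitor for no effect and buffer without enzyme for full effect; nearly all actives have a fitted effect of over 40% in size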
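Detergent-free condition (0.00005% Triton X-100) in acetate buffer pH 5.5 with DTT. 1.5 nM enzyme and compound were pre-mixed 15 min, then 2 uM Z-FR-AMC substrate added; reaction progress from fluorescence change between first and third reads (60 s).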
* marks the source's active call; other numbers are inactive results. The full list was thinned out, with hits kept by preference. Unless noted, calls follow the shape of the dose curve; as a rule, active = well fitted curve in the direction sought with a large enough effect; inconclusive = small, poorly fitted or top-dose-only effect, or another doubt; inactive = no such curve, though single readings can be large; an effect the other way counts as inactive or inconclusive. Potency is read from the fitted curve at half-maximal effect.

Cn1nccc1C(=O)OCC(=O)Nc1nc(-c2ccccc2)cs1 was read as NS1 function inh -49.6%, Cruzain inh Det -8.2% and Cruzain noTriton -5.9%.
CCOc1ccc(/C(C)=N/N2C(=O)C(CC(=O)Nc3ccc(OC)cc3[N+](=O)[O-])SC2=Nc2cccc(C)c2C)cc1 (stereo not given) was read as NS1 function inh 22.0%, Cruzain inh Det -1.4% and Cruzain noTriton 10µM*.
For CCNc1cc2oc(=O)c(CN3CCOCC3)c(C)c2cc1C the results were NS1 function inh 13.8%, Cruzain inh Det 28.2µM* and Cruzain noTriton inconclusive.
Cc1[nH]c(=O)[nH]c(=O)c1S(=O)(=O)Nc1ccc(F)cc1F was read as NS1 function inh 5.7%.
For CCCN1C(=O)C2(c3ccccc31)c1c(oc3ccc(C)cc3c1=O)C(=O)N2CCOC (stereo not given) the results were Cruzain inh Det -1.8% and Cruzain noTriton 8.6%.
`CCC(=O)c1cccc2c1N=CC1=C(CC(C)(C)CC1=O)N2` gave NS1 function inh -2.9%, Cruzain inh Det 0.9% and Cruzain noTriton -12.2%.
CN(C)c1ccc(/C=N\NC(=S)SCN2C(=O)C3CCC(C)(C2=O)C3(C)C)cc1 (stereo not given) was read as NS1 function inh inconclusive, Cruzain inh Det 1.9% and Cruzain noTriton 31.6µM*.
Screening Cc1ccc(C2=N/C(=C/c3cccs3)C(=O)N2Nc2ccccc2)cc1 returned NS1 function inh 2.2%, Cruzain inh Det 0.8% and Cruzain noTriton 25.1µM*.
COc1ccccc1OCCn1c(NC(=O)c2ccccc2Cl)nc2ccccc21 was read as Cruzain inh Det -6.5% and Cruzain noTriton 20µM*.
COC(=O)c1ccc(CSc2nnc(C)s2)cc1 was read as NS1 function inh -6.9%, Cruzain inh Det 7.1% and Cruzain noTriton -12.8%.
`CCOc1ccc(Br)cc1S(=O)(=O)Nc1ccc(NC(=O)c2ccccc2C)cc1` gave NS1 function inh 5.8%, Cruzain inh Det -2.2% and Cruzain noTriton inconclusive.
CCOc1ccc(NC(=O)C(NS(=O)(=O)c2cccc3nsnc23)c2ccccc2)cc1 (stereo not given) was read as Cruzain inh Det -3.0% and Cruzain noTriton -7.8%.
Screening O=C(COC(=O)c1ccc(-c2ccc([N+](=O)[O-])cc2)o1)NC(=O)NC12CC3CC(CC(C3)C1)C2 returned NS1 function inh -6.2%, Cruzain inh Det -5.0% and Cruzain noTriton 25.1µM*.
For Oc1c(C(c2ccc(Cl)cc2Cl)N2CCOCC2)sc2nc(-c3ccco3)nn12 (stereo not given) the results were Cruzain inh Det -6.6% and Cruzain noTriton inconclusive.
Cc1cc(-c2csc(N)n2)c(C)n1C was read as NS1 function inh 19.1%, Cruzain inh Det -29.6% and Cruzain noTriton inconclusive.
COC(=O)/C(C#N)=C/c1c(N2CCCCCC2)nc2c(C)cccn2c1=O was read as NS1 function inh -37.5%.
`Cc1ccccc1OCc1nc(-c2ccc(-n3cccc3)cc2)no1` gave NS1 function inh -2.2%, Cruzain inh Det 0.4% and Cruzain noTriton inconclusive.
For O=C(/C=C/c1cccc([N+](=O)[O-])c1)Nc1ccc(NC(=O)c2cccs2)cc1 the results were NS1 function inh 8.9%, Cruzain inh Det -8.2% and Cruzain noTriton 20µM*.
Screening CC1=C(c2ccc(C)c(C)c2)S(=O)(=O)N(Cc2ccc(C(=O)NCc3cccc(C)c3)cc2)C1=O returned Cruzain inh Det -3.2% and Cruzain noTriton -14.2%.
For O=C(c1ccccc1Cl)N(Cc1ccc(Br)cc1)N1C(=O)CCC1=O the results were NS1 function inh -3.4%.
`CN(C)c1ccc(CN(Cc2ccco2)C(=O)c2ccco2)cc1` gave NS1 function inh -19.9%.
Screening O=C(Cn1cnc2sc(-c3ccccc3)cc2c1=O)NCCc1ccccc1 returned NS1 function inh -0.2%, Cruzain inh Det -1.0% and Cruzain noTriton -22.5%.
Screening CCc1nn(-c2ccccc2)c(N)c1C#N returned NS1 function inh -25.9%, Cruzain inh Det 1.8% and Cruzain noTriton 9.8%.
`COC(=O)c1ccccc1NC(=O)CSc1nc(=O)cc(N)n1-c1ccccc1` gave Cruzain inh Det 25.1µM* and Cruzain noTriton -1.2%.
`Cc1ccc(NC(=O)CSc2nnc(-c3ccco3)c(-c3ccco3)n2)cc1` gave NS1 function inh -4.6%, Cruzain inh Det 25.1µM* and Cruzain noTriton 10µM*.
`COc1ccc(CNC(=O)Cn2cc(C(F)(F)F)ccc2=O)cc1` gave NS1 function inh 7.7%, Cruzain inh Det 0.0% and Cruzain noTriton 4.9%.
Screening CC1CCN(S(=O)(=O)c2ccc(NC(=O)N3c4ccccc4Sc4ccccc43)cc2)CC1 returned NS1 function inh 1.9%, Cruzain inh Det -1.1% and Cruzain noTriton 12.6µM*.
For COc1ccccc1OCCNC(=O)C1CCCCC1 the results were NS1 function inh -2.1%.
CN(C)N1C(N)=C(C#N)C(c2cccc([N+](=O)[O-])c2)C2=C1CC(C)(C)CC2=O (stereo not given) was read as NS1 function inh 5.1%.
COc1ccc(-c2csc(NC(=O)c3ccccc3NS(=O)(=O)c3ccc(C)cc3)n2)cc1 was read as NS1 function inh -24.5%, Cruzain inh Det -14.1% and Cruzain noTriton inconclusive.
Screening O=C(/C=C/c1cccc([N+](=O)[O-])c1)NC(=S)Nc1cccc(NC(=O)c2ccccc2Cl)c1 returned NS1 function inh 25.4%, Cruzain inh Det -5.6% and Cruzain noTriton 6.31µM*.
Screening O=c1[nH]c(CSc2nc3ccccc3s2)nc2ccccc12 returned NS1 function inh -2.6%.
For O=C(O)c1ccc(N2C(=O)/C(=C/C=C/c3ccccc3)SC2=S)cc1 the results were NS1 function inh 6.9%.
`O=C(Cc1nnc(NC(=O)Nc2ccccc2)s1)NCc1ccccc1` gave NS1 function inh 10.0%, Cruzain inh Det -2.1% and Cruzain noTriton -75.2%.
S=c1[nH]c2cc(Br)cnc2[nH]1 was read as NS1 function inh 0.3%.
For NC(=O)CSc1nnc(-c2cccc(S(=O)(=O)N3CCCCC3)c2)o1 the results were NS1 function inh -0.2%.
For N#CC(C#N)=Cc1ccc(NC(=O)c2ccc(Br)cc2)cc1 the results were NS1 function inh -44.6%.
COc1ccc(CNC(=O)Cc2c(C)c3ccc(O)cc3oc2=O)cc1 was read as Cruzain inh Det -22.8% and Cruzain noTriton 25.1µM*.
CC1CCN(S(=O)(=O)c2ccc(S(=O)(=O)NCc3ccccc3)cc2)CC1 was read as NS1 function inh -0.8%, Cruzain inh Det 4.2% and Cruzain noTriton 15.8µM*.
For CCSc1nnc(NC(=O)C2CC=CCC2C(=O)O)s1 (stereo not given) the results were NS1 function inh -9.2%, Cruzain inh Det 7.0% and Cruzain noTriton 10.5%.
For Cc1ccccc1NC(C)C(=O)N/N=C/c1ccccc1OCc1cccc(Br)c1 (stereo not given) the results were NS1 function inh inconclusive, Cruzain inh Det -0.5% and Cruzain noTriton 31.6µM*.
Screening COc1cccc(-c2cc(C(=O)Nc3cc(C)on3)no2)c1 returned NS1 function inh -10.0%, Cruzain inh Det 0.1% and Cruzain noTriton -5.4%.
